Screening results as filed in PubChem BioAssay.
RecA splice inh: inhibitors of M. tuberculosis RecA intein splicing; P9WHJ3; cell-free RecA intein splicing, fluorescence; inhibition, % (concentration not given with the values); 290,000 tested, 0.75% active; in the data active = inhibition above about 30%;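 note: 0% = vehicle wells and 100% = reference inhibitor control wells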
Target sequence (P9WHJ3 whole entry, looked up, canonical isoform): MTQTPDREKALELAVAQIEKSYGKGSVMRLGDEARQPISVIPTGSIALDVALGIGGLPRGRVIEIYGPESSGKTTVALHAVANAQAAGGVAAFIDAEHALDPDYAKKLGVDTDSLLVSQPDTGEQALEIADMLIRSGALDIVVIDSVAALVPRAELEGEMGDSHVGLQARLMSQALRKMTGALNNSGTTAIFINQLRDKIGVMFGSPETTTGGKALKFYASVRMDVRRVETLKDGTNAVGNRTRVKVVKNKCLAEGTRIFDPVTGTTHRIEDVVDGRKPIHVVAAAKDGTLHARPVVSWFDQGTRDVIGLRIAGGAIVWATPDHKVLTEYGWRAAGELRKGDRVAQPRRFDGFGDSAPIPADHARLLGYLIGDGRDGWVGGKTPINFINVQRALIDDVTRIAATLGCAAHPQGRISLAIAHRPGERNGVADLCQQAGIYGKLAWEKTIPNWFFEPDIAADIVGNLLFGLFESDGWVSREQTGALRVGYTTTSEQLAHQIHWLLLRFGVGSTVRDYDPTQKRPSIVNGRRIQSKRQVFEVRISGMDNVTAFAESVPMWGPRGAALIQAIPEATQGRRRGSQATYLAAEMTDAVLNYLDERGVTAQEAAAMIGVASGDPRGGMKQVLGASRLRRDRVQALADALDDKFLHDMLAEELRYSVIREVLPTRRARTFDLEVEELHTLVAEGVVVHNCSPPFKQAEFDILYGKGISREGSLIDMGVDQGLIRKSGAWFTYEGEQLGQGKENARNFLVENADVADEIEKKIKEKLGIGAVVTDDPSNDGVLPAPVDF
GDH-TPI inh: counter-screen for M. tuberculosis FBA inhibitors: GDH-TPI coupled enzymes; GDH-TPI coupled enzyme counterscreen, NADH absorbance; 360,000 tested, 1.2% active; AID 588335; inhibition, % at 4.8 µM; in the data active = inhibition above about 30%;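 note: 0% = DMSO wells and 100% = wells lacking the enzyme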
BJeLR viability: kills HRASV12-expressing BJeLR cells | inhibition, % (concentration not given with the values) | AID 1554 | BJeLR (HRASV12) viability, CellTiter-Glo ATP luminescence, 48 h | 300,000 tested, 0.17% active; in the data active = inhibition above about 50%
PrPC surface inh: cell surface PrPC inhibition, primary TR-FRET screen; P04156; TR-FRET read-out; inhibition, % at 13.8 µM; 370,000 tested, 0.43% active; AID 720596; in the data active = inhibition above about 24%; note: 0% = median of the test wells and 100% = reference compound wells
Mtb FBA inh: inhibitors of M. tuberculosis fructose-bisphosphate aldolase; P9WQA3; purified M. tuberculosis FBA, fluorescence read-out; inhibition, % at 1 µM; 360,000 tested, 2.3% active; AID 588726; in the data active = inhibition above about 27%;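 note: 0% = vehicle and 100% = reference inhibitor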
Active calls of the source: *; . = not tested or not shown; + = active, no number. Rows were chosen to be rich in hits. Some 4.2% of all compounds tested hit in one or more screens of this group.

SMILES | RecA splice inh | GDH-TPI inh | BJeLR viability | PrPC surface inh | Mtb FBA inh
CCOC(=O)c1sc(NC(=O)c2ccc(=O)[nH]c2)nc1C | . | 31* | -8 | 1 | 4
Cc1ccc2cc(-c3noc(C4CCCCC4)n3)c(=O)[nH]c2c1 | 0 | 3 | 2 | 5 | 1
COc1cccc(N2CCN(CC(=O)NCc3ccco3)CC2)c1 | . | . | . | -8 | .
CCCC1CCC2(CCCN2CCOC(=O)Nc2cccc(Cl)c2)CC1 (stereo not given) | . | . | . | 2 | .
COc1ccc(Cn2c(NC(=O)c3ccccc3)nc(Cc3ccccc3)c2-c2ccccc2)cc1 | . | . | . | 0 | .
Cc1ccc[n+](-c2[nH]c(=O)sc2/C=N/N=C(\[O-])c2cccnc2)c1 | -3 | 0 | -1 | -12 | -3
CC(C)OCCCn1c(=NC(=O)c2ccncc2)c(C#N)cc2c(=O)n3ccccc3nc21 | . | 5 | 10 | 1 | 4
CCN(CC)C(=O)c1ccc(NC(=O)Nc2ccccc2F)cc1 | 3 | 0 | 55* | 4 | -2
N#Cc1c(NC(=O)c2cc(C3CC3)on2)sc2c1CCC2 | -2 | 34* | 3 | -1 | 1
O=C1NC(=S)N/C1=C/c1cccnc1 | 0 | 45* | 18 | -23 | -1
Brc1ccc(-c2cn3ccccc3n2)cc1 | 4 | 11 | 8 | -10 | 11
CC(C)NC(=S)N/N=C/c1cccs1 | 1 | 38* | 1 | 7 | -5
CCOC(=O)N1CCN(c2c(-c3ccc(C)cc3)c(=O)c2=O)CC1 | . | 34* | -3 | -21 | 2
O=C(c1ccccc1)c1c[nH]c(C(=O)C(Cl)(Cl)Cl)c1 | 46* | 1 | -8 | 8 | -1
CCCCc1cc(=O)oc2cc(OCC(=O)NCCN3CCOCC3)ccc12 | 1 | -5 | -2 | -10 | 16
Cc1[nH]c2ccccc2c1CC(=O)Nc1ccc(Nc2cccnc2)c(-c2cc(F)cc(F)c2)c1 | . | . | . | -5 | .
CCOC(=O)c1c(CN2CCN(C)CC2)n(-c2ccccc2)c2cc(Br)c(O)cc12 | -1 | -4 | -7 | -11 | 1
CCc1cccc2c(/C=N/NC(=O)c3cccc(S(=O)(=O)Nc4ccccc4Cl)c3)c[nH]c12 | -1 | 37* | 14 | -1 | 4
COc1cccc(C(=O)Nc2ccc(-c3nnc(-c4ccco4)o3)cc2)c1 | 1 | 16 | -11 | -5 | 1
Cc1ccc(NC(=O)c2cnn(-c3ccccc3)c2NC(=O)c2ccco2)cc1 | -1 | 11 | 5 | 5 | 181*
CCOC(=O)c1oc2cc(O)cc(C)c2c1C | . | 8 | . | 6 | 26
Cc1oc2c(CN3CCCCC3C)c(O)ccc2c(=O)c1-c1ccccc1 (stereo not given) | -3 | 11 | -9 | 5 | 174*
O=C(/C=C/c1ccc(F)cc1)NNC(=O)CCN1CCN(Cc2ccccc2)CC1 | . | 5 | 55* | -12 | 1
CCN(CC)c1ccc(C(=O)N/N=C(\C)c2ccc(OC)c(OC)c2)cc1 | -3 | 32* | -6 | -2 | -2
Nc1ccn([C@@H]2O[C@H](C(=O)N3CCN(C(=O)N4CCCCC4)CC3)[C@@H](O)[C@H]2O)c(=O)n1 | . | . | . | -2 | .
SMILES | RecA splice inh | GDH-TPI inh | BJeLR viability | PrPC surface inh | Mtb FBA inh
C/C(=N\Nc1ccc(C(F)(F)F)cn1)c1ccncc1 | 1 | 56* | 4 | 0 | -2
COc1ccc(-n2nc(C(=O)NCC(=O)NCC3CCCO3)c3ccccc3c2=O)c(OC)c1 (stereo not given) | -2 | 2 | -8 | 1 | 1
C=C(C)COc1ccc2c(CC)cc(=O)oc2c1C | 0 | 11 | -2 | 8 | 21
CCc1c(C)nc(N)nc1N1N=C1SC | 0 | 10 | -1 | 6 | 2
CCOC(=O)c1cc2c(nc1N)CC(C)(C)OC2 | -1 | 20 | 0 | 0 | 164*
COCCCNC(=O)C[C@H]1C[C@@]2(C(=O)OC)C(=C[C@H](C(C)(C)C)O[C@@H]2C)N(Cc2cccc3ccccc23)C1=O | . | . | . | 0 | .
Cc1ccc(OCC(=O)N/N=C\c2c(C)n(C)c3ccccc23)c([N+](=O)[O-])c1 | -1 | 31* | 0 | . | 2
C=CCOc1c2ccc(C(=O)NCCc3ccc(C)cc3)cc2nn1C | -1 | 9 | -8 | 4 | 15
CCOC(=O)C1CCN(C(=O)C(C)(C)NC(=O)Nc2ccc3c(c2)CCC3)CC1 | . | . | . | -6 | .
CCn1cc(/C=C(\NC(=O)c2ccc(OC)cc2)C(=O)N2CCOCC2)c2ccccc21 | -5 | 38* | 6 | 1 | 3
CCCCc1cc(=O)oc2cc(C)cc(OC(C)C(=O)O)c12 (stereo not given) | -1 | 12 | 8 | 2 | 134*
Cc1ccc(/C=C/C(=O)OCC(=O)N(C)c2c(N)n(Cc3ccccc3)c(=O)[nH]c2=O)o1 | . | 38* | . | -11 | -7
COc1cccc(C2NC(=S)NC(C)=C2C(=O)c2ccccc2)c1OC (stereo not given) | 4 | 25 | 21 | 11 | -2
COc1cccc2sc3ccc(NCc4ccc5c(c4)OCO5)cc3c(=O)c12 | 5 | 13 | -8 | -13 | 2
CCn1c2ccccc2c2cc(C#N)c(N)nc21 | 0 | 18 | -19 | -8 | 106*
COC(=O)[C@]12C[C@H](CC(=O)NCCC(C)C)C(=O)N(Cc3cccc4ccccc34)C1=C[C@H](COCc1ccccc1)O[C@@H]2C | . | . | . | -9 | .
Cc1ccccc1/C=N/Nc1nc2ccccc2[nH]1 | -1 | 12 | 10 | -1 | 189*
COc1cc(/C=C/C(=O)c2ccc3c(c2)OCCO3)cc(OC)c1OC | 4 | 37* | -1 | -11 | -3
O=C(NCCc1c[nH]c2ccccc12)OCc1cn(-c2cccc(Cl)c2)nn1 | . | . | . | 10 | .
Cc1nc(N2CCOCC2)c2c(C)c(C(=O)Nc3ccc(F)cc3F)sc2n1 | -1 | 38* | 20 | 13 | 1
CCS(=O)(=O)c1nc(S(=O)(=O)c2ccc(C)cc2)c(N2CCCCCC2)s1 | . | 17 | . | -3 | -2
O=C(Nc1ccc(F)cc1)C(c1ccccc1)N1CCN(S(=O)(=O)c2ccc3ccccc3c2)CC1 (stereo not given) | -2 | 12 | -6 | 19 | 30*
COC(=O)[C@]12C[C@H](CC(=O)N3CCN(C(=O)C4CC4)CC3)C(=O)N(Cc3ccco3)C1=C[C@H](C(C)C)O[C@@H]2C1CC1 | . | . | . | -2 | .
O=C(Nc1ccc2nc(-c3cccs3)[nH]c2c1)c1cccs1 | 0 | 54* | -5 | -17 | 9
N#Cc1cccc(NC(=O)O[C@@H]2CC[C@@]34CCCN3C(=O)CCC[C@H]4C2)c1 | . | . | . | 4 | .
SMILES | RecA splice inh | GDH-TPI inh | BJeLR viability | PrPC surface inh | Mtb FBA inh
CCc1ccc(C(=O)NNC(=S)Nc2ccc(S(N)(=O)=O)cc2)s1 | 63* | 25 | 3 | 1 | 3
O=C1OC(/C=C/c2ccccc2)=NC/1=C/C=C/c1ccccc1 | 3 | 32* | -12 | -6 | 0
COc1cccc(-n2c(C)cc(/C=C3\C(=N)N4N=C(CC(=O)N5CCOCC5)SC4=NC3=O)c2C)c1 | -10 | 31* | 7 | -5 | -1
COc1cc(-c2c(NC(=O)c3ccco3)oc3c(C)cccc3c2=O)cc(OC)c1OC | -4 | 17 | -6 | -3 | 1
COC(=O)c1ccc2c(CCO)c[nH]c2c1 | 0 | 17 | -8 | -1 | +
Cc1cc(=O)oc2c(O)c(O)ccc12 | . | 4 | . | 1 | 2
Cn1ccnc1C(=O)O[C@@H]1CCC[C@@]2(C(=O)N(Cc3ccccc3)c3ccccc32)[C@H]1NC(=O)CCc1ccccc1 | . | . | . | 8 | .
Cc1[nH]n2c(=O)cc(-c3ccc([N+](=O)[O-])cc3)nc2c1-c1ccccc1 | -2 | 19 | 7 | -20 | -3
CCOC(=O)Cn1c(COc2ccccc2OC)[n+](C)c2ccccc21 | 0 | 9 | -6 | 4 | -1
Cc1cc(C)cc(C(=O)OCCCN(C)C2CN(Cc3cn(Cc4ccc([N+](=O)[O-])cc4)nn3)S(=O)(=O)C2)c1 (stereo not given) | . | . | . | -10 | .
COc1cc(/C=N/NC(=O)c2cccs2)ccc1O | -5 | 14 | 9 | 13 | 1
